Test [1] in a line: qHTS assay for measurement of the activity of small molecule inhibitors on Zika virus induced Caspase-3 activity in human iPSC derived neural progenitor cells (hNPCs) (AID 1224857). Further: % of control where 0% means no effect; nearly all actives have a fitted effect of over 65% in size. In outline: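 Quantitative HTS format: human iPSC neural progenitors, 1 h compound pretreatment, ZIKV 2 FFU/cell for 6 h at 37 C. Percent inhibition derived from luminescent caspase-3/7 signal between uninfected and infected controls.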

Test [2] in a line: qHTS assay for measurement of the activity of small molecule inhibitors on Zika virus induced Caspase-3 activity in human astrocytoma cells (AID 1224859).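 Further: plate controls were ZIKV-infected untreated cells for no effect and uninfected cells for full effect.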 Put shortly:
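Readout is luminescence from Caspase-Glo 3/7 added after a 6 h ZIKV infection (2 FFU/cell) of compound-pretreated (1 h) SNB-19 cells; data expressed as % inhibition versus uninfected and infected wells.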

The nature of test [3]: qHTS assay to identify small molecule inhibitors of chordoma cells - UCH-1 (AID 1259355). Further: nearly all actives have a fitted effect of over 55% in size. Further: potency means the concentration at half of the fitted maximal effect; series mostly up to about 46 µM. Put shortly:
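A 48hr growth-inhibition format: each drug tested at 15 concentrations together with added auranofin, camptothecin, doxorubicin, rubitecan and topotecan, with cell viability quantified as CellTiter-Glo luminescence.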

Test [4] can be described thus: NS1 protein of Zika virus - qHTS assay to identify small molecule inhibitors in human HEK 293 cells (AID 1347053).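 Further: series mostly up to about 46 µM; plate controls were infected untreated cells for no effect and uninfected cells for full effect; nearly all actives have a fitted effect of over 55% in size.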 Put shortly: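 Compound-treated (1 h pre-infection) HEK 293 cells infected with ZIKV MR766, MOI = 0.5; after 24 h at 37 C, NS1 read by TR-FRET; data normalized to uninfected and infected controls.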
A short description of test [5]: qHTS of pediatric cancer cell lines to identify multiple opportunities for drug repurposing: Primary screen for TC32 cells (AID 1347089). Further: nearly all actives have a fitted effect of over 60% in size. Further: potency means the concentration at half of the fitted maximal effect. On activity change, negative = cytotoxic: on the % scale 0 is the no-effect control and ±100 the full control effect. In outline:
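Measured quantity: luminescence from CellTiter-Glo, reflecting metabolically active TC32 cells following 48 h of compound. Curves came straight from multi-point titrations, with 8 or 11 points in primary and 11 in confirmatory screening.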

A short description of test [6]: qHTS assay to identify small molecule inhibitors of chordoma cells - UCH-2 (AID 1259356). Further: series mostly up to about 46 µM; on the % scale 0 is the no-effect control and ±100 the full control effect.
A short description of test [7]: P-glycoprotein substrates identified in KB-8-5-11 adenocarcinoma cell line, qHTS therapeutic library screen (AID 1346987). Further: nearly all actives have a fitted effect of over 65% in size. Further: potency means the concentration at half of the fitted maximal effect. Put shortly: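 In this qHTS, P-gp-rich KB-8-5-11 cells received library compounds across a concentration range. Viability was quantified by luminescence after 72 h at 37 degree C.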

Values without a mark were called inactive. Records with an inconclusive call do not appear. The source made the active and inactive calls. The call rests on the fitted dose curve; in most records, active means well fitted curve in the direction sought with a large enough effect; inconclusive means small, poorly fitted or top-dose-only effect, or another doubt; inactive means no such curve, though single readings can be large; an effect the other way counts as inactive or inconclusive.

As to `COc1cccc2c1C(=O)c1c(O)c3c(c(O)c1C2=O)C[C@@](O)(C(C)=O)C[C@@H]3O[C@H]1C[C@H](N)[C@H](O)[C@H](C)O1`, the result in test [1] and in test [2] was inactive. Further, the figures for the Potency in test [3] and in test [5] were 1780 nM (active) and 236 nM (active), respectively. Further, the Potency result in test [4] is “inactive”.
As for `Oc1c(I)cc(Cl)c2cccnc12`, the compound was classed as inactive in test [1] and in test [2]. The Potency result in test [6] is “inactive”.
With `C[C@@H]1CN(CCCn2c3ccccc3c3ccccc32)C[C@H](C)N1`, the call in test [1] and in test [2] was inactive. Further, the Potency result in test [6] was “inactive”. Also, the Potency in test [7] is 14600 nM (active).
For `CC[N+](CC)(CCNC(=O)C(=O)NCC[N+](CC)(CC)Cc1ccccc1Cl)Cc1ccccc1Cl`, the compound was classed as inactive in test [1] and in test [2]. The Potency entry in test [6], in test [7], in test [4] and in test [5] was “inactive” throughout.
As for `CCCCCC=CCC=CCCCCCCCC(=O)OCC`, the call in test [1] and in test [2] was inactive. For the same compound, the Potency entry in test [6], in test [7], in test [4] and in test [5] was “inactive” each time.
As for `O=C(COc1ccc(Cl)cc1)N1CCN(Cc2ccc3c(c2)OCO3)CC1`, the outcome in test [1] and in test [2] was inactive. Further, the Potency result in test [3], in test [4] and in test [5] was “inactive” throughout.
With `O=c1ccc2ccccc2o1`, the compound was classed as inactive in test [1] and in test [2]. In addition, the Potency entry in test [6], in test [7], in test [4] and in test [5] was “inactive” each time.
For the compound `OCc1ccccc1O`, the result in test [1] and in test [2] was inactive. Also, the Potency entry in test [6], in test [7], in test [4] and in test [5] was “inactive” each time.
As for `NC[C@H]1O[C@H](O[C@H]2[C@H](O[C@@H]3O[C@H](CO)[C@@H](O)[C@H]3O)C(O)[C@H](N)C[C@@H]2N)[C@H](N)[C@@H](O)[C@@H]1O` (some centres not stated), the activity change, negative = inhibition in test [1] is 16.5% [at 9.06 µM]; in test [2], 3.88% [at 9.06 µM]; in test [4] it was -23.8% [at 9.2 µM]. The Potency result in test [6] and in test [7] was “inactive” each time. The activity change, negative = cytotoxic in test [5] was 6.72% [at 9.17 µM].
Take `Cc1c(N(C)CS(=O)(=O)O)c(=O)n(-c2ccccc2)n1C`: the outcome in test [1] and in test [2] was inactive. Also, the Potency entry in test [6], in test [7], in test [4] and in test [5] was “inactive” throughout.
Take `COc1cc(/C=C/C(=O)O[C@H]2CC[C@]34C[C@]35CC[C@]3(C)[C@@H]([C@H](C)CCC=C(C)C)CC[C@@]3(C)[C@@H]5CC[C@H]4C2(C)C)ccc1O`: the outcome in test [1] and in test [2] was inactive. Moreover, the Potency entry in test [6], in test [7], in test [4] and in test [5] was “inactive” throughout.
Regarding `C=CCc1ccc(O)c(OC)c1`, the outcome in test [1] and in test [2] was inactive. Besides, the Potency entry in test [6], in test [7], in test [4] and in test [5] was “inactive” each time.
For the compound `Cc1ncc(CSSCc2cnc(C)c(O)c2CO)c(CO)c1O`, the result in test [1] and in test [2] was inactive. For the same compound, the Potency entry in test [6], in test [7], in test [4] and in test [5] was “inactive” in each case.
Turning to `COc1cc(C=C2CCC/C(=C\c3ccc(O)c(OC)c3)C2=O)ccc1O`, the outcome in test [1] and in test [2] was inactive. In addition, the Potency entry in test [6] was “inactive”. For the same compound, the Potency was 25900 nM (active) in test [7] and 938 nM (active) in test [5].
With `C[C@H]1C[C@H]2[C@@H]3CCC4=CC(=O)C=C[C@]4(C)[C@@]3(Cl)[C@@H](O)C[C@]2(C)[C@@]1(O)C(=O)CO`, the compound was called inactive in test [1] and in test [2]. The Potency entry in test [6], in test [7], in test [4] and in test [5] was “inactive” each time.
With `Cc1ccc(C(=O)C(C)CN2CCCCC2)cc1` (configuration not stated), the outcome in test [1] and in test [2] was inactive. Moreover, the Potency result in test [6], in test [7], in test [4] and in test [5] was “inactive” throughout.
Take `CCCCCCc1ccc(O)cc1O`: the compound was classed as inactive in test [1] and in test [2]. In addition, the Potency entry in test [6], in test [7], in test [4] and in test [5] was “inactive” throughout.
Take `CN=C(NC#N)Nc1ccc(C2=NNC(=O)CC2C)cc1` (configuration not stated): the compound was called inactive in test [1] and in test [2]. Further, the Potency result in test [6], in test [7], in test [4] and in test [5] was “inactive” each time.
For the compound `C[C@]12CCC(=O)C=C1CC[C@H]1[C@@H]3CC[C@](O)(C(=O)CO)[C@@]3(C)C[C@H](O)[C@@]12F`, the result in test [1] and in test [2] was inactive. The Potency entry in test [6], in test [7], in test [4] and in test [5] was “inactive” each time.
As for `O=C1OCCN1/N=C/c1ccc([N+](=O)[O-])o1`, the compound was called inactive in test [1] and in test [2]. The Potency result in test [6], in test [7], in test [4] and in test [5] was “inactive” each time.
